Screens as filed in PubChem BioAssay.
JMJD2A Tudor: blocks the human JMJD2A Tudor domain | AlphaScreen JMJD2A-Tudor / H3K4me3 peptide binding | hit rate 4.4% among 390,000 | O75164 | Potency, µM (highest dose often 114 µM), inactives show at the top dose activity change, negative = inhibition, most hits filed as inhibitors; further: potency means the concentration at half of the fitted maximal effect; on the % scale 0 is the no-effect control and ±100 the full control effect; nearly all actives have a fitted effect of over 50% in size
L3MBTL1 block: blocks human L3MBTL1 | AlphaScreen L3MBTL1–H3K9me1 peptide binding | AID 485360 | hit rate 0.66% among 230,000 | Potency, µM (titrated, usually from 57.1 µM), inactives show at the top dose activity, negative = inhibition, hits mostly inhibitors | Q9Y468; further: potency means the concentration at half of the fitted maximal effect; on the % scale 0 is the no-effect control and ±100 the full control effect; nearly all actives have a fitted effect of over 60% in size
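L3MBTL1 50 nM + b-AHA-H3(1-15)K9me1 75 nM, 30 min RT; compound added, 30 min RT; streptavidin donor/Ni-chelate acceptor beads 10 ug/mL each final, 30 min RT dark; AlphaScreen read.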
BAZ2B block: inhibitors of human BAZ2B bromodomain; Q9UIF8; AlphaScreen BAZ2B-H3K14Ac peptide displacement; AID 504333; Potency, µM (series often up to 114 µM), without a hit: top-dose activity change, negative = inhibition, most hits filed as inhibitors; hit rate 4.4% among 360,000; further: potency means the concentration at half of the fitted maximal effect; on the % scale 0 is the no-effect control and ±100 the full control effect; nearly all actives have a fitted effect of over 60% in size
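BAZ2B (50 nM) with biotin-H3(5-23)K14Ac peptide (50 nM) in PBS pH 7.4, 0.01% Tween-20, preformed 30 min, then compound 30 min at room temperature; top concentration 110uM. AlphaScreen streptavidin donor/nickel chelate acceptor beads (10 ug/mL final), 20 min dark, signal read.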
HP1b binding inh: HP1-beta chromodomain-methylated histone interaction inhibition | P83916 | AlphaScreen HP1-beta / biotin-H3K9me3 peptide binding | Potency, µM (titrated, usually from 114 µM), inactives show at the highest dose activity change, negative = inhibition, actives largely listed as inhibitors | hit rate 0.56% among 390,000 | AID 540317; further: potency means the concentration at half of the fitted maximal effect; nearly all actives have a fitted effect of over 70% in size
Target sequence (P83916 whole entry, looked up): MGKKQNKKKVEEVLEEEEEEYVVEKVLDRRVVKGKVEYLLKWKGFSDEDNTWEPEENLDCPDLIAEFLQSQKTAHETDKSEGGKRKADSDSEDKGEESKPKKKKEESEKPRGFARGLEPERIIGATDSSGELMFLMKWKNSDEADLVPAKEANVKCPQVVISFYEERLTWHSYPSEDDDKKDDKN
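Compound inhibition of the preformed complex between 50 nM HP1-beta and 50 nM biotinylated H3K9me3 peptide was read by AlphaScreen. Buffer was PBS pH 7.4 with 0.01% Tween-20. Incubations ran 30 min at room temperature, with 10 ug/mL donor/acceptor beads.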
PI5P4Ka inh: blocks human PI5P4K alpha kinase activity | PI5P4Kalpha enzyme, ADP-Glo luminescence, 60 min; stronger effect = lower value | P48426 | hit rate 1.2% among 330,000 | AID 652105 | max response, %; active means max response of -50% or lower; inconclusive means between -30% and -50%; inactive means -30% or higher; further: value at the top dose of about 77 µM; on the % scale 0 is the no-effect control and ±100 the full control effect
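Reactions run in 0.038 M HEPES pH 7.4, 0.28 mM EGTA, 0.1% CHAPS and 5% DMSO, with PI5P4Kalpha, substrate, compound and 5 microM ATP final, one hour at room temperature. Readout is ADP-Glo luminescence.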
G9a inh: inhibitors of human histone lysine methyltransferase G9a; Potency, µM (highest dose often 102 µM), for the others: at the highest dose activity, negative = inhibition, actives largely listed as inhibitors; G9a H3K9 monomethylation, AlphaScreen, 2 h; Q96KQ7; hit rate 8.8% among 350,000; further: potency means the concentration at half of the fitted maximal effect; on the % scale 0 is the no-effect control and ±100 the full control effect; nearly all actives have a fitted effect of over 75% in size
Target sequence (Q96KQ7 913-1193 limits assumed): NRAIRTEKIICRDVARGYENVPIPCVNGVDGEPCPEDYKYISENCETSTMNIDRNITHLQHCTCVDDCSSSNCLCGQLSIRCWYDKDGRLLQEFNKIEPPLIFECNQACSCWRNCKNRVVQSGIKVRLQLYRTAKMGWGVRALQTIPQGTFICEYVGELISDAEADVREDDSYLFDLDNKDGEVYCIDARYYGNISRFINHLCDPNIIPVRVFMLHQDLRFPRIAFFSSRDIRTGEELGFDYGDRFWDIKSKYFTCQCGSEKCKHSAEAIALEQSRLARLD
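Step 1: enzyme (final 20 nM) with compound, 15 min RT. Step 2: substrate peptide 500 nM and SAM 20 uM, 2 h RT. Step 3: anti-H3K9me1 antibody and AlphaScreen beads, 10 min, then plate read.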
Active calls of the source: *; u = inconclusive; x = not tested or not shown; [ ] = remark or other dose. A selection: hits, their analogues and other compounds. The true share with any hit is near 11%. Unless noted, the call rests on the fitted dose curve; in most records, active means well fitted inhibition curve with a large enough effect; inconclusive means small, poorly fitted or top-dose-only effect; inactive means no such curve, though single readings can be large or run the other way.

SMILES | JMJD2A Tudor | L3MBTL1 block | BAZ2B block | HP1b binding inh | PI5P4Ka inh | G9a inh
Cc1cc(C)n(C(C)CC(=O)Nc2cccc(C#N)c2)n1 (configuration not stated) | -10% | x | -5% | 18% | x | 15%[59 µM]
Cc1ccc(/C=N/Nc2cc(C)nc(N3CCOCC3)n2)cc1 | u | -3% | -7% | 22% | 17 | 3%
COc1ccc(CCNc2ccc(C(CC(N)=O)NC(=O)c3cc(OC)ccc3OC)cc2[N+](=O)[O-])cc1 (configuration not stated) | u | -29% | 32µM* | -19% | 1 | 45µM*
Cc1cc(C)c(C#N)c(SCCN2CCOCC2)n1 | -9% | 6% | -3% | 9% | 3 | x
CS(=O)(=O)c1ccc(C(=O)OCC#CCSc2nnc(-c3cccc4ccccc34)o2)cc1 | -19% | x | x | x | x | x
COc1cc2oc(=O)cc(-c3ccc(-c4cccc(N)c4)cc3)c2c(OC)c1OC | x | x | x | x | x | 28µM*
CCOC(=O)c1cc(C)n(CCc2ccccc2)c1C | -26% | -3% | -7% | 20% | -8 | 13%[59 µM]
O=C(O)c1c(Cl)c(Cl)c(Cl)c(Cl)c1-c1c2cc(I)c(=O)c(I)c-2oc2c(I)c(O)c(I)cc12 | x | x | x | x | x | 1.8µM*
COc1ccccc1-n1cnc2cc(NCc3ccccc3O)ccc21 | -21%[11.4 µM] | u | 35µM* | u | -20 | u
Cc1nc2c(C(=O)NC(C)c3ccccc3)cnn2c(C)c1Cc1ccccc1 (configuration not stated) | -11% | x | 7% | 23% | x | 7%[59 µM]
CC(C)(C)C(=O)[C@@H]1[C@@H]2C(=O)N(Cc3ccccc3)C(=O)[C@@H]2[C@H]2c3ccccc3C=CN12 | x | x | -27% | x | x | 10µM*
C#CCOCCOCCOCCNc1nc(OC)nc(N2CCN(C(=O)[C@H](CCC(=O)O)n3cc(C(N)CO)nn3)CC2)n1 (some centres not stated) | 79µM* | -12% | 79µM* | -12% | 2 | -6%[2.33 µM]
Oc1ccc(Nc2nc(-c3cccnc3)cs2)cc1 | u | -3% | u | -15% | 1 | 40µM*
Cc1ccc(-n2c(=O)c3ccccc3n(CC(=O)Nc3cccc(C(F)(F)F)c3)c2=O)cc1 | -14% | x | -16% | 33% | x | -5%[59 µM]
O=C(NCC(c1cccs1)S(=O)(=O)c1cccs1)c1cccc(F)c1 (configuration not stated) | 6% | x | 0% | 7% | x | -3%[59 µM]
Cc1ccc(C)c(-n2c(CCC(=O)O)ccc2-c2ccc(Cl)cc2)c1 | u | x | 40µM* | -13% | x | 13µM*
CC(C)NCCOCCOc1ccc(Cl)cc1Br | 3.2µM* | 10% | u | -18% | -2 | u
Cc1cccc(C(=O)NCc2nnc(SCC(=O)Nc3ccccc3F)n2-c2ccccc2)c1 | -9% | x | -16% | 23% | x | -25%[59 µM]
COc1ccccc1C(=O)Nc1cc(-c2cccc(Br)c2)nn1-c1ccccc1 | -5% | x | 9% | 23%[57 µM] | x | 10%[59 µM]
COc1ccc(S(=O)(=O)NCCc2cn3nc(C)c(C)nc3n2)cc1F | -12% | x | -4%[57.1 µM] | 32% | 9 | 13%
O=C1CC(c2ccccc2)Sc2nc3ccccc3n21 (configuration not stated) | 18% | 6% | 11% | 60% | 1 | u
O=C(O)CSc1cc(NS(=O)(=O)c2cccc([N+](=O)[O-])c2)c2ccccc2c1O | -35%[11.4 µM] | u | u | 10µM* | -29 | 2.5µM*
CC(C)CS(=O)(=O)C1=NSC2=NC(=O)/C(=C\c3ccc(OC(=O)c4ccco4)cc3)C(=N)N21 | -36% | x | u | 2% | -86* | x
COc1ccc(Cn2nnnc2CN(Cc2cc3ccc(C)cc3[nH]c2=O)C2CCCC2)cc1 | -26% | -12% | 3% | 10% | x | 35µM*
Cc1cccc(Nc2nc(-c3ccc(F)c(C)c3)cs2)n1 | -29% | x | -12% | 18% | 26 | -2%
O=C(Cc1ccccc1)Nc1cccc(N2CCCC2)c1 | u | 0% | -37% | -17% | -6 | -2%[12.7 µM]
